# GRIN3A LBD mod: NR3A (human) ligand-binding domain modulation; Tm shift relative to glycine control, % at 25 µM; NR3A LBD differential scanning fluorimetry, Tm shift; 0% = protein alone, 100% = glycine-bound protein; 340,000 tested, 2.5% active;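 active means melting temperature shift of at least 10% of the positive control shift, at one fixed dose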
# ZTA counter: counter-screen for EBNA-1 inhibitors: inhibitors of Epstein-Barr virus ZTA; AID 2234; 320,000 tested, 0.15% active; P03206; ZTA-DNA binding, fluorescence polarization; inhibition, % at 11 µM; in the data active means inhibition above about 33%
# Target sequence (P03206 whole entry, looked up): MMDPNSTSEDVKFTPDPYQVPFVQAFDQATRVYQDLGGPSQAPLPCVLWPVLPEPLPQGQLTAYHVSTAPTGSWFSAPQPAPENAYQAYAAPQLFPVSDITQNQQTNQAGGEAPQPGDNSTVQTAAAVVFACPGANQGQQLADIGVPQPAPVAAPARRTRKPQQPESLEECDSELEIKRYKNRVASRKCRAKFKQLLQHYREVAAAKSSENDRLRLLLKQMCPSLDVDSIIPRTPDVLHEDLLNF
# dFosB act: mouse delta FosB homodimer activation | P13346 | purified delta FosB, TAMRA-CDK5 oligo fluorescence polarization; percent of positive-control signal above neutral wells | activation, % at 25 µM | 340,000 tested, 0.99% active;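 active means mean activation above about 17%, with every replicate also reaching it, limit read from the data, passing the limit was not always enough; inconclusive means only one of the two conditions met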
# Rpn11 inh: blocks the human proteasome subunit Rpn11; human 26S proteasome, Ub4-pepOG fluorescence polarization; 20S core pre-blocked with epoxomicin; inhibition, % at 20 µM; 360,000 tested, 0.59% active;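 active means inhibition at 20 µM, scaled to each plate's controls, above about 33%, limit read from the data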
# Target sequence (O00487 whole entry, looked up): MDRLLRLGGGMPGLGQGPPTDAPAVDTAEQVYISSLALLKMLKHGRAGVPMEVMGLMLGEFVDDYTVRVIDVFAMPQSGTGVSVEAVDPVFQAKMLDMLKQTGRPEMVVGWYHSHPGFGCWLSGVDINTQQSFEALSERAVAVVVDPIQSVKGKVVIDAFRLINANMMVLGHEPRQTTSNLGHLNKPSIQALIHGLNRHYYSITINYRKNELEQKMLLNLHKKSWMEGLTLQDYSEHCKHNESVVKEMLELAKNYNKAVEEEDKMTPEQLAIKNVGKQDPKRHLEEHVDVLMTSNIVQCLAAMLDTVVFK
# TPT1 inh: inhibitors of Candida albicans tRNA 2'-phosphotransferase TPT1. inhibition, % at 5 µM. 300,000 tested, 0.81% active. AID 1962. recombinant caTPT1, FP RNA substrate dephosphorylation;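 active means inhibition above the mean of all tested compounds plus 3 SD, set per screening campaign, cut at about 24% in these data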;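 further: plate controls were DMSO alone for no effect and ferristatin control at 100 nM for full effect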
# EBNA-1 inh: blocks EBNA-1 binding to DNA; EBNA-1 DNA binding, fluorescence polarization; inhibition, % at 14.8 µM; 300,000 tested, 0.34% active; AID 1950; in the data active means inhibition above about 28%
# * = called active by the depositor; ? = inconclusive; . = not tested or not shown. Most compounds without a hit are left out; they make up all but 4.5% or so of the library.
SMILES,GRIN3A LBD mod,ZTA counter,dFosB act,Rpn11 inh,TPT1 inh,EBNA-1 inh
O=[N+]([O-])c1ccc2c(c1)C(=NO)c1cc(F)ccc1-2,-17,.,4,2,.,.
O=C(CNC(=O)c1ccccc1)OCCCOC(=O)CNC(=O)c1ccccc1,10,0,-11,-2,-2,-4
Cc1ccc(NC(=O)c2ccc(S(=O)(=O)NCc3ccco3)cc2)nc1,2,-14,15,0,4,7
COc1ccc(N(C(=O)c2csnn2)C(C(=O)NC2CCCC2)c2ccccc2)cc1 (stereo unspecified),-1,-22,-12,8,-4,-11
Cc1ccc(CNC(=O)C2CCC(=O)N(Cc3cccc(F)c3)C2)s1 (stereo unspecified),.,.,.,3,.,.
Cc1ccc2nc(Cl)c(/C=N/NC(=O)c3ccccc3O)cc2c1,20*,0,-8,-6,2,11
Clc1ccc(/C=C/c2nc3ccccc3[nH]2)c(Cl)c1,17*,-14,8,-2,-2,4
COCCN(C(=O)COC(=O)c1ccccc1Nc1ccccc1)c1c(N)n(Cc2ccccc2)c(=O)[nH]c1=O,19*,5,-6,8,3,6
NS(=O)(=O)c1ccc(-c2ccc(/C=N/Nc3ccc(C(=O)O)cc3)o2)cc1,3,-3,3,13,18,-2
COc1ccc(/C=N/NC(=O)Cc2cc(OC)c(OC)cc2[N+](=O)[O-])cc1,0,0,-6,1,-3,0
Cc1ccc(C(=O)Nc2nc(COc3ccccc3)cs2)s1,29*,1,-2,4,1,11
CCCc1[nH]nc2c1C(c1ccncc1)C(C#N)=C(N)O2 (stereo unspecified),14*,-10,-5,5,-4,-8
COc1cccc(NC(=O)CC(=O)c2ccc([N+](=O)[O-])cc2)c1,17*,-7,-7,-1,2,10
CN(NC(=O)c1ccccc1Cl)c1ncc(C(F)(F)F)cc1Cl,1,-8,0,0,-3,-8
CC(Sc1nnc(-c2cccnc2)o1)C(=O)NC1CCCC1 (stereo unspecified),0,-5,5,7,.,.
Cc1ccc(CCN2CC(C(=O)NCc3ccc4c(c3)OCO4)CC2=O)cc1 (stereo unspecified),0,4,-4,3,2,-4
COc1ccc(OC)c(S(=O)(=O)Nc2ccc(C(C)=O)cc2)c1,11*,10,-1,1,2,3
Nc1c(Cl)ncnc1N/N=C/c1ccccn1,-1,-14,.,.,-9,-7
Cc1cc(Cl)c(S(=O)(=O)N2CCN(c3ccccn3)CC2)cc1OCC(=O)NC1CCCCC1,0,6,-11,3,1,-4
Cc1ccc(NC(=O)Nn2cnnc2)cc1Cl,0,8,-3,1,1,6
O=C(COc1cc(Cl)c(Cl)cc1Cl)Nc1ccncc1,545*,-3,5,8,-5,-2
CCc1ccc(NC(=O)C2CCC(CNC(=O)[C@@H]3Cc4ccccc4CN3)CC2)cc1 (stereo partly specified),-3,-8,-3,-3,-5,-8
O=C(CSCCO)Nc1cccc2ccccc12,0,10,-6,6,-2,3
COc1cc(/C=N/NC(=O)c2c(C)nnn2-c2nonc2N)ccc1O,14*,11,0,-1,1,-4
O=C1/C(=C/c2cccnc2)CCC/C1=C\c1cccnc1,-1,38*,.,.,1,8
SMILES,GRIN3A LBD mod,ZTA counter,dFosB act,Rpn11 inh,TPT1 inh,EBNA-1 inh
CN1/C(=C\C(=S)NC(=O)c2ccc([N+](=O)[O-])cc2)C(C)(C)c2ccccc21,1,5,-4,16,0,-7
COCc1c(C(=O)N/N=C/c2c[nH]c3ccccc23)nnn1-c1nonc1N,18*,-19,0,0,-2,-10
O=C(CC1C(=O)NCCN1CC1CCCCC1)NCCCN1CCOCC1 (stereo unspecified),0,20,-6,0,-4,1
Cc1ccc(C(=O)Nc2nc3ccc(S(C)(=O)=O)cc3s2)s1,6,10,-9,-4,-1,8
Cc1ccc(C(=O)N2CCC2(C)C(=O)NC(C)C)cc1 (stereo unspecified),.,.,.,2,.,.
CCCCOc1cccc(-c2cc(C(=O)NNC(=S)NCC)c3ccccc3n2)c1,11*,-13,-8,3,1,9
COc1ccc(CN(C2CC2)S(=O)(=O)c2ccccc2Br)cc1,13*,.,-9,-6,.,.
C=CC[C@H](CC(=O)N[C@H](CO)Cc1ccccc1)C(=O)N[C@H](COC(=O)[C@H](CC=C)CC(=O)OC(C)(C)C)Cc1c[nH]c2ccccc12,-8,.,-16,0,.,.
Cc1cccc(/C=C2/Sc3ccc(C(=O)NCCCN4CCOCC4)cc3NC2=O)c1,.,5,33*,17,0,2
O=C(CSc1nnc(Cc2cccs2)n1C1CC1)NC1CCS(=O)(=O)C1 (stereo unspecified),8,7,-8,-5,.,.
Cc1ccc(OCC(=O)N(Cc2nnc(-c3ccccc3Cl)o2)C2CC2)cc1C,2,2,-7,-7,.,.
Oc1ccc(-c2csc(-c3c[nH]c4ccccc34)n2)c(O)c1,34*,-8,1,19,1,2
CCc1c(C)sc(NC(=S)N2CC(C)OC(C)C2)c1C(=O)OC (stereo unspecified),13*,13,-11,-5,3,0
CC(C)(C)NC(=O)C(c1ccc(-c2ccccc2)cc1)N(C[C@H]1CC[C@@H]([C@@H]2CC[C@H](CO)O2)O1)C(=O)c1ccc(-c2ccccc2)cc1 (stereo partly specified),30*,.,-13,4,.,.
Cc1c(C(=O)NCc2ccccc2CN2CCCC2)oc2ccc(F)cc12,1,5,-3,-1,.,.
Cc1ccc(-n2nnc3c(=O)n(CC(=O)NCc4ccco4)cnc32)cc1,2,-2,0,1,-1,3
C=CCn1c(=NC(=O)CN2C(=O)CCC2=O)sc2cc(S(N)(=O)=O)ccc21,-2,-1,-1,-7,-2,4
O=C(CSc1nnc(Nc2ccccc2)s1)Nc1cccc(S(=O)(=O)N2CCCCC2)c1,16*,1,1,-6,0,21
CCOC(=O)C1C(=O)NC(SCC(=O)Nc2nccs2)=C(C#N)C1c1ccccc1OCC (stereo unspecified),-7,-3,-5,61*,5,2
CCOc1ccc(NC(=O)Cn2cc(C(=O)c3ccco3)c3ccccc32)cc1,-1,2,6,1,-1,-8
COc1ccc2nc3cc(Cl)ccc3c(Nc3ccc(O)c(CN4CCN(C)CC4)c3)c2c1,-7,.,124*,-18,.,.
COc1ccc(NC(=O)CCCN2C(=O)C(c3ccccc3)Oc3cccnc32)cc1OC (stereo unspecified),0,-33,-1,-4,-5,-1
NC(=O)CC(NC(=O)c1cccc(Br)c1)c1ccc(N2CCN(c3ccccn3)CC2)c([N+](=O)[O-])c1 (stereo unspecified),-3,13,-5,-2,0,7

# Compound activity (PubChem BioAssay)
